# Measured values published in the supplement of paper PMC6411743.
# ± gives the standard deviation of the averaged measurements. The full data set covers some 6,200 targets. This sample favours those with the largest changes.
# Compound: Nc1ncnc2c1ncn2[C@@H]1O[C@H](COP(=O)(O)OP(=O)(O)NP(=O)(O)O)[C@@H](O)[C@H]1O [adenylyl imidodiphosphate]
# Assay: NP40-soluble protein abundance relative to vehicle (solubility fold change) (ratio); higher = more soluble protein in presence of AMP-PNP
# Procedure, shortened: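 Crude Jurkat lysate, prepared by Dounce homogenisation, was exposed to eight concentrations from 0.1 to 10 mM for 10 min at room temperature and then 3 min at 37 °C. Solubilisation used 0.8% NP40 with benzonase for 60 min at 4 °C, followed by ultracentrifugation and TMT labelling of the supernatant for LC-MS/MS. After vsn normalisation of intensities, each value is the fold change against the detergent-processed vehicle within each replicate, across three independent experiments.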
# Chain of UniProt Q9H1D9 (Q9H1D9 whole entry): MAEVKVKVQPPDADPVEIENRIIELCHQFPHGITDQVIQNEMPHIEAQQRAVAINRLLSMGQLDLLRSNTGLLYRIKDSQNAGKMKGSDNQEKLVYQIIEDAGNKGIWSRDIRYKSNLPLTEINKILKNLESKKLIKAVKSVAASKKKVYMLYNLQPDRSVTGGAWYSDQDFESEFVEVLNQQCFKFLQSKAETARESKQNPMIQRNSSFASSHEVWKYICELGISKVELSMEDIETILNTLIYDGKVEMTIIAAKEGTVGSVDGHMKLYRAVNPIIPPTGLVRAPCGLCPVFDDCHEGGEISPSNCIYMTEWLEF
# Chain of UniProt Q9Y303 (Q9Y303 whole entry): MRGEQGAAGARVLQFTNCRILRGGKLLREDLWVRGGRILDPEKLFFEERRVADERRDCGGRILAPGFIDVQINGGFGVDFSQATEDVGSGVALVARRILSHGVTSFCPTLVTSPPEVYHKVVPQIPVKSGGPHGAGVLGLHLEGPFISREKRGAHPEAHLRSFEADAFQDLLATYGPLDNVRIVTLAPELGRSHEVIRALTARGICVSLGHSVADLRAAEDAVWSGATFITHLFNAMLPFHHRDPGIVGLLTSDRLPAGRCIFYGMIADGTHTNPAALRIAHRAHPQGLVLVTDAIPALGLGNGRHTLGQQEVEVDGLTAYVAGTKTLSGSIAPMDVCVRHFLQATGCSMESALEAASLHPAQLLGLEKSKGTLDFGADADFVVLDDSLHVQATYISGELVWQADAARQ
# Chain of UniProt Q96T76 (Q96T76 whole entry): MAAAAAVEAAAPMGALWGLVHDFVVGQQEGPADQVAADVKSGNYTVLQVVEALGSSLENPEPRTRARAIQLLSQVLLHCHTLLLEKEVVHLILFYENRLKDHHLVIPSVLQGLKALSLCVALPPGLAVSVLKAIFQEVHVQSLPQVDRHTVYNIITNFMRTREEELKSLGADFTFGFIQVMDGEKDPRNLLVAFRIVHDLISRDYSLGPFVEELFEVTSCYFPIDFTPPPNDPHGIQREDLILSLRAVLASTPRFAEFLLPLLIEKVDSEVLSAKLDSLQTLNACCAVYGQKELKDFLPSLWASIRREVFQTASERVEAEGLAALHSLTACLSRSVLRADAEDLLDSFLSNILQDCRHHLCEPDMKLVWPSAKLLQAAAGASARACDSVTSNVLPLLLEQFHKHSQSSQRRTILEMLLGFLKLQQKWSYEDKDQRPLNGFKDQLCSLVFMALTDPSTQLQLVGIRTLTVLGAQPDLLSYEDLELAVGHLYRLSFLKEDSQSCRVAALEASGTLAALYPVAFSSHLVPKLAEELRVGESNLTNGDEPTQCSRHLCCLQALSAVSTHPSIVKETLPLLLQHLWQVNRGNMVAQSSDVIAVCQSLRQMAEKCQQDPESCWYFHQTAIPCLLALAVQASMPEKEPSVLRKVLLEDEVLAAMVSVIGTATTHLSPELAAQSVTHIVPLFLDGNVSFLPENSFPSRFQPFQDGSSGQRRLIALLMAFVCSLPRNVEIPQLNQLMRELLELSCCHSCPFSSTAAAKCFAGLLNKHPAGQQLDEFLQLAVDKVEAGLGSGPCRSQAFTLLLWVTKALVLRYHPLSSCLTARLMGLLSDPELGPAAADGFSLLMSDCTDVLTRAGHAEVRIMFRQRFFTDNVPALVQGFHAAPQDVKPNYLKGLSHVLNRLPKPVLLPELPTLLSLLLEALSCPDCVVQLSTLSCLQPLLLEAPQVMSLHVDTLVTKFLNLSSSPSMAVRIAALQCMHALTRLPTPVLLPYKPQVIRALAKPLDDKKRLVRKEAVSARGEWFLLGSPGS
# Chain of UniProt Q9Y2A7 (Q9Y2A7 whole entry): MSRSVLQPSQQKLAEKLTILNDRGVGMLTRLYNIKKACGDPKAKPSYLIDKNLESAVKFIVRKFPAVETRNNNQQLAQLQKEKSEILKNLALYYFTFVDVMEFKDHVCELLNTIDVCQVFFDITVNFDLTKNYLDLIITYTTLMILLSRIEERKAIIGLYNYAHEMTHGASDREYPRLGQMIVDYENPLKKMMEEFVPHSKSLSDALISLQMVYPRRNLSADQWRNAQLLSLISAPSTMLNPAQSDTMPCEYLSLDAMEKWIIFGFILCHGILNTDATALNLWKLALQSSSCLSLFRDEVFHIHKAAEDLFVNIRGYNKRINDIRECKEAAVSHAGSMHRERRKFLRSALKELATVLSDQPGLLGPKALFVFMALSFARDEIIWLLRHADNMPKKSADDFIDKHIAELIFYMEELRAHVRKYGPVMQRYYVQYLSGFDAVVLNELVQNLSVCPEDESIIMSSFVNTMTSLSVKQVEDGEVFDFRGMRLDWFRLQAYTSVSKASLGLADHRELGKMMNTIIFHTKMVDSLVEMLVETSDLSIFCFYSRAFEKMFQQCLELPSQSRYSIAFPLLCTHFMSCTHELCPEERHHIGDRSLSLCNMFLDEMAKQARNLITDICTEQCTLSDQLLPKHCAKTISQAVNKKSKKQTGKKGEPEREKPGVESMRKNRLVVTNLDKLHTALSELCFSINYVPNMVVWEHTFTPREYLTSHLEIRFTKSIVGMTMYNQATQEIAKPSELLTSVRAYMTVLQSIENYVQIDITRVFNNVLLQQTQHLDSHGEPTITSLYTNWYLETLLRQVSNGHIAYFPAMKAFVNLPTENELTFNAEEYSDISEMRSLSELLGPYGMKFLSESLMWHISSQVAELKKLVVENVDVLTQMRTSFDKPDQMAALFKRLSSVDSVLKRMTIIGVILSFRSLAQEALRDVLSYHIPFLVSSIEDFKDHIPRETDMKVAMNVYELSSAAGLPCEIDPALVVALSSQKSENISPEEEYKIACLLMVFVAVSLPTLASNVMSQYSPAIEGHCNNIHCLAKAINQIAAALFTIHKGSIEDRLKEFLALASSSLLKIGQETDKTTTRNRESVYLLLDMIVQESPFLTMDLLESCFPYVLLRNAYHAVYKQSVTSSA
# Chain of UniProt Q96KM6 (Q96KM6 whole entry): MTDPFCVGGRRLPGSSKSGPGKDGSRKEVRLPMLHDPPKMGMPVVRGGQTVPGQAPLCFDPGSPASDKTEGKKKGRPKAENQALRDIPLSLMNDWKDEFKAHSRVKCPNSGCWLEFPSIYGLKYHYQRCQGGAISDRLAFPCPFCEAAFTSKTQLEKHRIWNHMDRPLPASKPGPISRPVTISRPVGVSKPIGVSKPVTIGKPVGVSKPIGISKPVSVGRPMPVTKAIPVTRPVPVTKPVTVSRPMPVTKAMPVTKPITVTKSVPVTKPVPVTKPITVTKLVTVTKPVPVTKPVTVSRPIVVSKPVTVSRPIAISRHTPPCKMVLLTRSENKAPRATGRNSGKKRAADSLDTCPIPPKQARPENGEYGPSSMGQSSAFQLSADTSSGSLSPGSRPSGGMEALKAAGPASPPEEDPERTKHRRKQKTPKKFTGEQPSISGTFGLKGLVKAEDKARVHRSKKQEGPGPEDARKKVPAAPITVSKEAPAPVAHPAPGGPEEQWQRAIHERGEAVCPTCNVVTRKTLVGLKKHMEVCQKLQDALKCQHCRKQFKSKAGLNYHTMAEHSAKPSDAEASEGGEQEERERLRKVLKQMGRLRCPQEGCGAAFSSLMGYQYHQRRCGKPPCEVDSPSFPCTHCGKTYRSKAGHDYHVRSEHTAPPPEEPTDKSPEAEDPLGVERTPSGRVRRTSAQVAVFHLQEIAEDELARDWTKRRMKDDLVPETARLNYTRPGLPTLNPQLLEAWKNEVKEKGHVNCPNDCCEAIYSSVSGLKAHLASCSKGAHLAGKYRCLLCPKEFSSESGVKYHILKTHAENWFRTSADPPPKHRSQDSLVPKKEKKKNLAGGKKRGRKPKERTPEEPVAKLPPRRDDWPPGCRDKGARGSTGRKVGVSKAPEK
# Chain of UniProt Q9ULX3 (Q9ULX3 whole entry): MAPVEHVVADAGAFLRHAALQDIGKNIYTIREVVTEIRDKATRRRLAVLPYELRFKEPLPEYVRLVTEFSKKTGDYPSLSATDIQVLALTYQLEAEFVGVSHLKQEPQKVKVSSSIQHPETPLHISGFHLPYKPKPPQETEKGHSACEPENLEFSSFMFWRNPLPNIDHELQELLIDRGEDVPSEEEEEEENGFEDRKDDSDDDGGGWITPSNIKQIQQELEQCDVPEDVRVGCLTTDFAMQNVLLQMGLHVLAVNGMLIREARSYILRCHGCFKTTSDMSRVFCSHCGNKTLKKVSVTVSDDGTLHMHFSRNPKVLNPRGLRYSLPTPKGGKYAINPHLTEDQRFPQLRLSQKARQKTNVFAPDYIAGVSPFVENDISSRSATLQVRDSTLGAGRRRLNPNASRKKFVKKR
# Chain of UniProt Q9NXK8 (Q9NXK8 whole entry): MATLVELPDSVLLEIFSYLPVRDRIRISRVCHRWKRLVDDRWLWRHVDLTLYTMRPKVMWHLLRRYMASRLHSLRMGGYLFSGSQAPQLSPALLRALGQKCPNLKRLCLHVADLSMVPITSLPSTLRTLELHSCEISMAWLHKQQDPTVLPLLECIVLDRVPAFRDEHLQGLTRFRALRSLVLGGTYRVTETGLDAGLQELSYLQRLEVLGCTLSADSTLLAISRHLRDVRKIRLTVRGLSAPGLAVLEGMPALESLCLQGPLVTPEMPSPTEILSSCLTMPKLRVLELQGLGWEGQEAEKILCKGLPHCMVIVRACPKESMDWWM
# Chain of UniProt Q9Y5Y5 (Q9Y5Y5 whole entry): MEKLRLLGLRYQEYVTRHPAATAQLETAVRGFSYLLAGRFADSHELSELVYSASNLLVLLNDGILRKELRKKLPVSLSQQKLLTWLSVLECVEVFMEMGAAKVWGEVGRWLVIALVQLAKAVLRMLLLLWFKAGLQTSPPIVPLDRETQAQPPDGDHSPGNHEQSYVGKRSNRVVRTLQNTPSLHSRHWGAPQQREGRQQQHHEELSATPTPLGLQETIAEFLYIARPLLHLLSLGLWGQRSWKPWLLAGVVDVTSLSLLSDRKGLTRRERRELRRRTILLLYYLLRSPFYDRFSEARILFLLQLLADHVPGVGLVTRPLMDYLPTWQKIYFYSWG
# Chain of UniProt Q9H1K1 (Q9H1K1 whole entry): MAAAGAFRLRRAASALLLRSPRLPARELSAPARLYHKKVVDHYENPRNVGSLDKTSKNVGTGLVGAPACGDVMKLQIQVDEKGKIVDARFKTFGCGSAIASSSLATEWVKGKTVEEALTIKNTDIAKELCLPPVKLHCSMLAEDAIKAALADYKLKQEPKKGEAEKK
Target,NP40-soluble protein abundance (concentration: 1mM),NP40-soluble protein abundance (concentration: 2mM),NP40-soluble protein abundance (concentration: 4mM),NP40-soluble protein abundance (concentration: 6mM),NP40-soluble protein abundance (concentration: 8mM),NP40-soluble protein abundance (concentration: 10mM)
UniProt Q9NSG2|Q9NSG2-2|Q9NSG2-3,0.991 ± 0.028,0.991 ± 0.015,0.993 ± 0.011,0.955 ± 0.022,0.964 ± 0.031,0.968 ± 0.015
UniProt Q96T76|Q96T76-8|Q96T76-9,0.964 ± 0.013,0.929 ± 0.082,0.972 ± 0.032,0.987 ± 0.036,1.002 ± 0.0053,0.9354 ± 0.0075
ISCU (UniProt Q9H1K1),1.01 ± 0.039,1.06 ± 0.018,0.987 ± 0.043,0.969 ± 0.03,0.96 ± 0.054,0.958 ± 0.047
ZNF512B (UniProt Q96KM6),1.01 ± 0.017,1.09 ± 0.06,1.1 ± 0.061,1.13 ± 0.044,1.16 ± 0.05,1.17 ± 0.064
PARP12 (UniProt Q9H0J9),0.982 ± 0.046,0.946 ± 0.042,1.01 ± 0.022,0.991 ± 0.015,1.04 ± 0.029,1.01 ± 0.023
PUS7 (UniProt Q96PZ0),1.03 ± 0.035,1.002 ± 0.0077,1.04 ± 0.019,1.008 ± 0.009,1.01 ± 0.015,1.01 ± 0.028
UniProt Q9Y5B6|Q9Y5B6-2,1.03 ± 0.048,1.05 ± 0.017,1.07 ± 0.057,1.06 ± 0.051,1.07 ± 0.049,1.14 ± 0.053
CHST12 (UniProt Q9NRB3),1.001 ± 0.0077,0.999 ± 0.01,0.9935 ± 0.0064,1 ± 0.016,1.017 ± 0.0078,1.011 ± 0.0063
UniProt Q9H668,0.991 ± 0.028,0.97 ± 0.028,0.985 ± 0.027,0.995 ± 0.018,0.985 ± 0.044,0.963 ± 0.024
AMDHD2 (UniProt Q9Y303),0.968 ± 0.016,0.923 ± 0.048,0.949 ± 0.024,0.954 ± 0.024,0.948 ± 0.02,0.922 ± 0.033
NOB1 (UniProt Q9ULX3),0.972 ± 0.013,0.956 ± 0.027,0.984 ± 0.042,0.966 ± 0.023,1 ± 0.043,1 ± 0.047
UniProt Q9NXK8|Q9NXK8-2,1.018 ± 0.0035,1 ± 0.031,0.9901 ± 0.0047,0.9994 ± 0.008,1.005 ± 0.0022,0.998 ± 0.024
UniProt Q96RP9|Q96RP9-2,0.99 ± 0.021,0.981 ± 0.031,0.989 ± 0.02,0.976 ± 0.01,0.972 ± 0.022,0.949 ± 0.029
POLR3F (UniProt Q9H1D9),0.959 ± 0.035,0.97 ± 0.08,0.962 ± 0.042,1.04 ± 0.062,1.03 ± 0.077,1.02 ± 0.087
UniProt Q9BZL4-4|Q9BZL4,1 ± 0.033,1.04 ± 0.036,1.01 ± 0.047,0.997 ± 0.023,0.978 ± 0.017,0.999 ± 0.015
UniProt Q9Y2A7|Q9Y2A7-2,0.972 ± 0.026,0.974 ± 0.034,0.9706 ± 0.0091,1 ± 0.019,0.976 ± 0.02,0.985 ± 0.026
NIPSNAP1 (UniProt Q9BPW8),0.94 ± 0.05,0.873 ± 0.075,0.943 ± 0.028,0.954 ± 0.08,1.02 ± 0.036,0.948 ± 0.021
UniProt Q9Y5Y5|Q9Y5Y5-2,0.967 ± 0.051,0.97 ± 0.05,0.9611 ± 0.0026,1.04 ± 0.024,1.03 ± 0.032,1.02 ± 0.052
